Publication PMC7862700, “An all-to-all approach to the identification of sequence-specific readers for epigenetic DNA modifications on cytosine”

How the values were obtained:
Test in all cases: DAPPL (digital affinity profiling via proximity ligation, sequencing); 10 mM Tris-HCl pH 7.5, 50 mM NaCl, 1 mM DTT, 4% glycerol, room temperature, 30 min; GST-TFs on glutathione beads, 16-mer random dsDNA library, 0.1% formaldehyde crosslink after washing; high values mean tight binding
FLI1 = molecular target: T1, FLI1 (Homo sapiens, UniProt Q01543 1-452); settings: protein: recombinant; tags: N-terminal GST; dsDNA, one strand shown
T1 sequence: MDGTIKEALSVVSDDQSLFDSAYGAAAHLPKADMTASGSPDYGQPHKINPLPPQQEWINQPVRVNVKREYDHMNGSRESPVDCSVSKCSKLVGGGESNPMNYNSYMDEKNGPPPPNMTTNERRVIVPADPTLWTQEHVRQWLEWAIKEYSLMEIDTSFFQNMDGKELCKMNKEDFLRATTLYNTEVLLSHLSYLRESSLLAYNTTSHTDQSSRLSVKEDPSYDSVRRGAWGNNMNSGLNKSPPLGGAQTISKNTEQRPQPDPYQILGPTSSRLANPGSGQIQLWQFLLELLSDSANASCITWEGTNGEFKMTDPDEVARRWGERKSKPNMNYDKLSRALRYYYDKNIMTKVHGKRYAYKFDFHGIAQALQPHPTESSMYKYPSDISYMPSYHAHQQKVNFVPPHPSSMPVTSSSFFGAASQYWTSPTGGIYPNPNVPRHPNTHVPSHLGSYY
Outline: (§1)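 Pools of DNA-barcoded human transcription factors, expressed in yeast as GST fusions on glutathione beads and combined with a tag-only sample, were incubated with 200 nmole of a 16-mer random double-stranded DNA library. Incubation took 30 min at room temperature in Tris/NaCl/DTT/glycerol buffer and was followed by washing, 0.1% formaldehyde crosslinking, proximity ligation (BsaI/T4 ligase, 1 h, 37 °C), PCR amplification and sequencing on an Illumina NextSeq500. Binding signal is the ratio of a hexamer's read frequency for a factor to its frequency for the tag-only sample.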

ELK1 = molecular target: T2, ELK1 (Homo sapiens, UniProt P19419 1-428); settings: protein: recombinant; tags: N-terminal GST; dsDNA, one strand shown
T2 sequence: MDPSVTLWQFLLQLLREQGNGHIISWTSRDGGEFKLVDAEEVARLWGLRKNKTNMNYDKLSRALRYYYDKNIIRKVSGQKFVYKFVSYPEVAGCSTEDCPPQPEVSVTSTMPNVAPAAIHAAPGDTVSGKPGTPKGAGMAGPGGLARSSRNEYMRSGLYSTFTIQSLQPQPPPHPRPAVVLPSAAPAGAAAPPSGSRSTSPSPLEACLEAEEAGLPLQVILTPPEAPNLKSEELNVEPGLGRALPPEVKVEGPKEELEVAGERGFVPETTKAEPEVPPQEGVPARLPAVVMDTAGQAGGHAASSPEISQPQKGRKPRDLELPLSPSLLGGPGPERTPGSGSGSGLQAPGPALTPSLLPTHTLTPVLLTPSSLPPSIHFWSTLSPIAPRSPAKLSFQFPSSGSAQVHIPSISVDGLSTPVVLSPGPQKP
Outline: as §1

GABPA = molecular target: T3, GABPA (Homo sapiens, UniProt Q06546 1-454); settings: protein: recombinant; tags: N-terminal GST; dsDNA, one strand shown
T3 sequence: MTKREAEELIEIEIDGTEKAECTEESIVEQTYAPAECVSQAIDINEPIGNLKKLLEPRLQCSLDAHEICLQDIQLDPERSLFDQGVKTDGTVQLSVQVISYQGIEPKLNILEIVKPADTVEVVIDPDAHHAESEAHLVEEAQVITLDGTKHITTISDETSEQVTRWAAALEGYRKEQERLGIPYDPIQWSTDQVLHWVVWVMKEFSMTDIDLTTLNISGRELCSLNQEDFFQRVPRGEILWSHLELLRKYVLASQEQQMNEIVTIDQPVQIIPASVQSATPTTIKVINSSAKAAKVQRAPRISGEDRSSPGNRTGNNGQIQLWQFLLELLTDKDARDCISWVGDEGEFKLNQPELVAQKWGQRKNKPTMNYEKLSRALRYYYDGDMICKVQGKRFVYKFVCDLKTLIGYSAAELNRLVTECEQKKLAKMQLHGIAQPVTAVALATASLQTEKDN
Outline: as §1

ERG = molecular target: T4, ERG (Homo sapiens, UniProt P11308 1-479); settings: protein: recombinant; tags: N-terminal GST; dsDNA, one strand shown
T4 sequence: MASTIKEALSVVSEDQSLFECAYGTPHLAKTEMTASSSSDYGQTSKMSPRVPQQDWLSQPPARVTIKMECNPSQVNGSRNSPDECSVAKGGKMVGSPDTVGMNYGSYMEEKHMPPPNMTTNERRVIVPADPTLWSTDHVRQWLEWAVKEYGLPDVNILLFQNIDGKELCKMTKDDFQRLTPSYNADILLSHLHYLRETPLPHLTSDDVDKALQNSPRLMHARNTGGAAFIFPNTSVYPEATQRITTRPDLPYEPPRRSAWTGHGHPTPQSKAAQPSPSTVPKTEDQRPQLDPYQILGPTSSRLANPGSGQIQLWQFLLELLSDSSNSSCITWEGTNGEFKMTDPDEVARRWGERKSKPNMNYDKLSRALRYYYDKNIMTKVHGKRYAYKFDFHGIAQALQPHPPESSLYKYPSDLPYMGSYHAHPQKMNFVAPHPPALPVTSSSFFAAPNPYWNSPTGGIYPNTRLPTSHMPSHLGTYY
Outline: as §1

ELF1 = ELF1 (Homo sapiens, UniProt P32519 1-619); settings: protein: recombinant; tags: N-terminal GST; dsDNA, one strand shown
Sequence of ELF1 (P32519 whole entry): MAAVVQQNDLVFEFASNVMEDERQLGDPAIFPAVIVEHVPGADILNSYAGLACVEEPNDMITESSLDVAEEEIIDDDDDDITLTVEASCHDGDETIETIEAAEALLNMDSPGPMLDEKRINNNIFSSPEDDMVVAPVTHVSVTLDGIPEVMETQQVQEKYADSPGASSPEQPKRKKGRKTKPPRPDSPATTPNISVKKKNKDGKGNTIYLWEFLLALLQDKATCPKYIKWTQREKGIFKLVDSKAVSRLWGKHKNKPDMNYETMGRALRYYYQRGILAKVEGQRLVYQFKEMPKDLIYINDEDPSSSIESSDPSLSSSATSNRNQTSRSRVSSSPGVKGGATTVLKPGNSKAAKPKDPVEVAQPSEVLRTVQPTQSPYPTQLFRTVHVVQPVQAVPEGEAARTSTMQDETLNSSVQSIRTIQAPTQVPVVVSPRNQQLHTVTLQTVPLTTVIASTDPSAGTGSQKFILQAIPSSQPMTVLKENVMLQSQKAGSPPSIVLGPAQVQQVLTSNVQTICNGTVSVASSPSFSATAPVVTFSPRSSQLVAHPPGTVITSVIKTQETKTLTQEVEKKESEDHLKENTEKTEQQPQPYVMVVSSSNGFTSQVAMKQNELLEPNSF
Outline: as §1

EHF = molecular target: T5, EHF (Homo sapiens, UniProt Q9NZC4 1-300); settings: protein: recombinant; tags: N-terminal GST; dsDNA, one strand shown
T5 sequence: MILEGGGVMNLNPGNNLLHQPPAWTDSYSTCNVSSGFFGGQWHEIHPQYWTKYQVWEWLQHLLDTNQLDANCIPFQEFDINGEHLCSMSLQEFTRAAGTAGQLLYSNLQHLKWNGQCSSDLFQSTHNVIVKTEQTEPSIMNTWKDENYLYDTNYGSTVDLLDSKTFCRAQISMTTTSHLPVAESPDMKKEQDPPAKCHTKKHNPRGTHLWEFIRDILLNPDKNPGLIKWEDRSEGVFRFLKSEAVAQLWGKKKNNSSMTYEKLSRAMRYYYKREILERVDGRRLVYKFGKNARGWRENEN
Outline: as §1

SPI1 = SPI1 (Homo sapiens, UniProt P17947 1-270); settings: protein: recombinant; tags: N-terminal GST; dsDNA, one strand shown
Outline: as §1

SPIB = SPIB (Homo sapiens, UniProt Q01892 1-262); settings: protein: recombinant; tags: N-terminal GST; dsDNA, one strand shown
Sequence of SPIB (Q01892 whole entry): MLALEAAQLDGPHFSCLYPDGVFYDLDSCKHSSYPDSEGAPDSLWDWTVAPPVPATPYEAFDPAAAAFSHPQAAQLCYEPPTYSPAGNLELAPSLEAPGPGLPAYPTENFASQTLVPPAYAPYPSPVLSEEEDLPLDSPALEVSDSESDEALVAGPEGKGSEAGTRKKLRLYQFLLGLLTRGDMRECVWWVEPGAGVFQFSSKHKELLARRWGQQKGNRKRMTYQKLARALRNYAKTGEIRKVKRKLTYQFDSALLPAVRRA
Outline: as §1

ELK3 = molecular target: T6, ELK3 (Homo sapiens, UniProt P41970 1-407); settings: protein: recombinant; tags: N-terminal GST; dsDNA, one strand shown
T6 sequence: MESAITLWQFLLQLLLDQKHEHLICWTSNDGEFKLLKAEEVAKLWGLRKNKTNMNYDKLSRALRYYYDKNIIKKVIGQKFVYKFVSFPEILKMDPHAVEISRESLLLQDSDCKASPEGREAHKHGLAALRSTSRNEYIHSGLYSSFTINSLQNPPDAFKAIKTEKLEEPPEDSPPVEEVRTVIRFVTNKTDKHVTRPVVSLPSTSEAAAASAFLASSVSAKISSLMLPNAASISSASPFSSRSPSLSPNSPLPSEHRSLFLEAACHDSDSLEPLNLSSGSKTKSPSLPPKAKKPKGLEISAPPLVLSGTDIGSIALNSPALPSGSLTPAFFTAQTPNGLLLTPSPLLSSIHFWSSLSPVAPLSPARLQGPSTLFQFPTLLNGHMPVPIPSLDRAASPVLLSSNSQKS
Outline: as §1

FEV = molecular target: T7, FEV (Homo sapiens, UniProt Q99581 1-238); settings: protein: recombinant; tags: N-terminal GST; dsDNA, one strand shown
T7 sequence: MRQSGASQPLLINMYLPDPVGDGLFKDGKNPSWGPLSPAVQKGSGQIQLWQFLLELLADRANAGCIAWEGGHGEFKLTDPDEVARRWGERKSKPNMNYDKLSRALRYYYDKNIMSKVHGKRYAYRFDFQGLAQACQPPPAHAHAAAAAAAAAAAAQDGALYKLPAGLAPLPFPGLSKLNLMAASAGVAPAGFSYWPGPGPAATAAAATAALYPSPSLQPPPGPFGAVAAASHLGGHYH
Outline: as §1

ETV5 = ETV5 (Homo sapiens, UniProt P41161 1-510); settings: protein: recombinant; tags: N-terminal GST; dsDNA, one strand shown
Sequence of ETV5 (P41161 whole entry): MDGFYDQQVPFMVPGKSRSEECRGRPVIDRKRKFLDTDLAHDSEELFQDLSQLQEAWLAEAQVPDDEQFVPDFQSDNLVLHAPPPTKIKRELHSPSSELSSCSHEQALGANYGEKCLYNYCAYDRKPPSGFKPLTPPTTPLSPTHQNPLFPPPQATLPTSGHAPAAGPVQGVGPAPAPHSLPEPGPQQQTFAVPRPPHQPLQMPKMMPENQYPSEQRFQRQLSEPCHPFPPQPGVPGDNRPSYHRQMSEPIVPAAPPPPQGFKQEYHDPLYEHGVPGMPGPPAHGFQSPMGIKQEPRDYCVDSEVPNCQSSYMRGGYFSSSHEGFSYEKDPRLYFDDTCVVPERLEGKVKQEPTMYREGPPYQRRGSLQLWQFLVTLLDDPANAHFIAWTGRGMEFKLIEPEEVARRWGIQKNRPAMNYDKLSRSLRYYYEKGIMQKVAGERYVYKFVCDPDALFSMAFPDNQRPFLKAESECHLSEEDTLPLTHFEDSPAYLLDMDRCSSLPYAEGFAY
Outline: as §1

HSF1 = HSF1 (Homo sapiens, UniProt Q00613 1-529); settings: protein: recombinant; tags: N-terminal GST; chain copies: 3; dsDNA, one strand shown
Sequence of HSF1 (Q00613 whole entry): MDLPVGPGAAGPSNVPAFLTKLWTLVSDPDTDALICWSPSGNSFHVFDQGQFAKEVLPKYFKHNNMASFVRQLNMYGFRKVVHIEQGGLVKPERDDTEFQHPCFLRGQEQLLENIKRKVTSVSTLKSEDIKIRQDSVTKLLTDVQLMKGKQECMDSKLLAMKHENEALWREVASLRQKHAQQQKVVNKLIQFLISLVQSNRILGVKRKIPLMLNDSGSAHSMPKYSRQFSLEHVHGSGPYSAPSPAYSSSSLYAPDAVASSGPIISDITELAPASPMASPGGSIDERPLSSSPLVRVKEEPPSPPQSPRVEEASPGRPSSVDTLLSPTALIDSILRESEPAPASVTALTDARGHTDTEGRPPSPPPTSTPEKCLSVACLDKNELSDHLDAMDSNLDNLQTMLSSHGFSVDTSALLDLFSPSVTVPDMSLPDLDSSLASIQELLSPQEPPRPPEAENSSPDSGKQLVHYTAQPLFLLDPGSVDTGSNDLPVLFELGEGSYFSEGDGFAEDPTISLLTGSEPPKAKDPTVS
Outline: as §1

SPIC = molecular target: T8, SPIC (Homo sapiens, UniProt Q8N5J4 1-248); settings: protein: recombinant; tags: N-terminal GST; dsDNA, one strand shown
T8 sequence: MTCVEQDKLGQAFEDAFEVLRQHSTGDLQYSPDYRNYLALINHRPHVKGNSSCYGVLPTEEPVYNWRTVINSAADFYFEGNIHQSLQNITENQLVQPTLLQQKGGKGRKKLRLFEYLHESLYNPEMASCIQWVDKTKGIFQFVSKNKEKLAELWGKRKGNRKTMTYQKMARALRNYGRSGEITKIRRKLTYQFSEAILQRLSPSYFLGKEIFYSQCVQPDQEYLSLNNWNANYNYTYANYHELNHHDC
Outline: as §1

ELF4 = ELF4 (Homo sapiens, UniProt Q99607 1-663); settings: protein: recombinant; tags: N-terminal GST; dsDNA, one strand shown
Sequence of ELF4 (Q99607 whole entry): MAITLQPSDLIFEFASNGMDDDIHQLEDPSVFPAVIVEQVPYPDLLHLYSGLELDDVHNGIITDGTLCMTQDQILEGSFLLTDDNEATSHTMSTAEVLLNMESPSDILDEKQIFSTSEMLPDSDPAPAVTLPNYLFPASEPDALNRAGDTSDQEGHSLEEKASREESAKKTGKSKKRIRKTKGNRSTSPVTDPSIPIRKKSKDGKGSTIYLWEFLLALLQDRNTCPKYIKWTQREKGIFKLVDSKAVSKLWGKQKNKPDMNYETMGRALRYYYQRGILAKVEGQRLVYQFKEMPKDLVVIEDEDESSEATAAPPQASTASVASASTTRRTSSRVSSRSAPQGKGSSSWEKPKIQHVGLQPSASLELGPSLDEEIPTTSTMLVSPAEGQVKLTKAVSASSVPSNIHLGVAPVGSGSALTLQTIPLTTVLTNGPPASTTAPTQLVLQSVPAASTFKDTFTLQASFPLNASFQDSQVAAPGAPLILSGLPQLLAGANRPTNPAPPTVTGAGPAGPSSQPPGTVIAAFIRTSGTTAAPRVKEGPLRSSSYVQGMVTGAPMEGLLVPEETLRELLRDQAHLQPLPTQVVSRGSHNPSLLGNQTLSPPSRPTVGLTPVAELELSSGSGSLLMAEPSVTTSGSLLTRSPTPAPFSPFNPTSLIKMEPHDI
Outline: as §1

ELK4 = molecular target: T9, ELK4 (Homo sapiens, UniProt P28324-2 1-405); settings: protein: recombinant; tags: N-terminal GST; dsDNA, one strand shown
T9 sequence: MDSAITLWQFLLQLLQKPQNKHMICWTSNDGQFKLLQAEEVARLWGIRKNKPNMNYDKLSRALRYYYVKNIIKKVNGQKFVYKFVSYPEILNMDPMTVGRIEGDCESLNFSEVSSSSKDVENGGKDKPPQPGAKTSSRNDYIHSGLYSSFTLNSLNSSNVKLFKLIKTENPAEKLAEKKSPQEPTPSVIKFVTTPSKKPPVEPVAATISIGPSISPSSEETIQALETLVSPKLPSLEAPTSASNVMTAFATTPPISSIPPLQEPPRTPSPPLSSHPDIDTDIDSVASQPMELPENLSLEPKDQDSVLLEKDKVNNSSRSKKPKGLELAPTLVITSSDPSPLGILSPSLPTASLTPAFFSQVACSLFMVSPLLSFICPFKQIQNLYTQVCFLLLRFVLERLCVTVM
Outline: as §1

ETV2 = molecular target: T10, ETV2 (Homo sapiens, UniProt O00321 1-342); settings: protein: recombinant; tags: N-terminal GST; dsDNA, one strand shown
T10 sequence: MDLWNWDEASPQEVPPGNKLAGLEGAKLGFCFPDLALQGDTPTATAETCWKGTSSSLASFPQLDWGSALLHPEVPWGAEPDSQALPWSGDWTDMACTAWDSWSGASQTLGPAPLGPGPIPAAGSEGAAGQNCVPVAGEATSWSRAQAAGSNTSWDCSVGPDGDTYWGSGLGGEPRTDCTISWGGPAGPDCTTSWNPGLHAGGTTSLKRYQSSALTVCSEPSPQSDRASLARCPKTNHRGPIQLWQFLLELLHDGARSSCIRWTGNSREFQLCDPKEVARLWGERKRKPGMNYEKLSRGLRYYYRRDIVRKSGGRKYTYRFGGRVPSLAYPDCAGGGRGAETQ
Outline: as §1

ELF3 = molecular target: T11, ELF3 (Homo sapiens, UniProt P78545 1-371); settings: protein: recombinant; tags: N-terminal GST; dsDNA, one strand shown
T11 sequence: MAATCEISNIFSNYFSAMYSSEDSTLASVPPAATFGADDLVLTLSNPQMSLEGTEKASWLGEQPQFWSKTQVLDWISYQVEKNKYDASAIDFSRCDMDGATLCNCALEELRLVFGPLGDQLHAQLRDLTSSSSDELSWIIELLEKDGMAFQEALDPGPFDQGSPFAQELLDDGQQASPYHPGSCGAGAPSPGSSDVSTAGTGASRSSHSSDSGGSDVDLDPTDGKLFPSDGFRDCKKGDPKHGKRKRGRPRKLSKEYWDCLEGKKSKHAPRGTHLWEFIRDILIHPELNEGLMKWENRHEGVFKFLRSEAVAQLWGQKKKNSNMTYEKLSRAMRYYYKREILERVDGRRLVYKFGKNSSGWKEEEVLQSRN
Outline: as §1

CRX = CRX (Homo sapiens, UniProt O43186 1-299); settings: protein: recombinant; tags: N-terminal GST; dsDNA, one strand shown
Sequence of CRX (O43186 whole entry): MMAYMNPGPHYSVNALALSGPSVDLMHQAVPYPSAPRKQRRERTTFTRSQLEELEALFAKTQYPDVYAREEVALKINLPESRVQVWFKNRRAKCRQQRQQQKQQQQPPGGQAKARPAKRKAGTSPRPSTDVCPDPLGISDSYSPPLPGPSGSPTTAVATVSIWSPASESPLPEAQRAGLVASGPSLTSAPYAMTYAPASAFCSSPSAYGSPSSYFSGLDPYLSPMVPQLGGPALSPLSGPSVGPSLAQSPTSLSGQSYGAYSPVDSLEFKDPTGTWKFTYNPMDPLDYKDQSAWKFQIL
Outline: as §1

ETV1 = ETV1 (Homo sapiens, UniProt P50549 1-477); settings: protein: recombinant; tags: N-terminal GST; dsDNA, one strand shown
Sequence of ETV1 (P50549 whole entry): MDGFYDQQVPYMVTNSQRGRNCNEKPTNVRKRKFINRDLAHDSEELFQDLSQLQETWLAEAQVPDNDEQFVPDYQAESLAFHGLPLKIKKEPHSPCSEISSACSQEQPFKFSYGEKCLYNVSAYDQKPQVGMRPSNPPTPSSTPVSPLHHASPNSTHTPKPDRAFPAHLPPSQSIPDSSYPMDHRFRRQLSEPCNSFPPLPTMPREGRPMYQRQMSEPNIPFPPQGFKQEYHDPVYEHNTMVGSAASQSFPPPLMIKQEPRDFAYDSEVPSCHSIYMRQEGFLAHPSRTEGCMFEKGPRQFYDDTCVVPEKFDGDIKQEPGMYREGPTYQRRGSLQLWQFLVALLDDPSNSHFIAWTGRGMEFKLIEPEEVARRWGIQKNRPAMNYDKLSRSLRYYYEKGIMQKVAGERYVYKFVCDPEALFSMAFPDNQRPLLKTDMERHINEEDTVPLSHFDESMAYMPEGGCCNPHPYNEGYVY
Outline: as §1

## CACTTA
FLI1
  binding signal: 1.17 fold enrichment (6-mer frequency, TF over GST control)
ELK1
  binding signal: 1.24 fold enrichment (6-mer frequency, TF over GST control)
GABPA
  binding signal: 1.25 fold enrichment (6-mer frequency, TF over GST control)
ERG
  binding signal: 1.22 fold enrichment (6-mer frequency, TF over GST control)
ELF1
  binding signal: 1.27 fold enrichment (6-mer frequency, TF over GST control)
EHF
  binding signal: 1.18 fold enrichment (6-mer frequency, TF over GST control)
SPI1
  binding signal: 1.21 fold enrichment (6-mer frequency, TF over GST control)
SPIB
  binding signal: 1.19 fold enrichment (6-mer frequency, TF over GST control)
ELK3
  binding signal: 1.2 fold enrichment (6-mer frequency, TF over GST control)
FEV
  binding signal: 1.19 fold enrichment (6-mer frequency, TF over GST control)
ETV5
  binding signal: 1.2 fold enrichment (6-mer frequency, TF over GST control)
HSF1
  binding signal: 1.26 fold enrichment (6-mer frequency, TF over GST control)
SPIC
  binding signal: 1.08 fold enrichment (6-mer frequency, TF over GST control)
ELF4
  binding signal: 1.19 fold enrichment (6-mer frequency, TF over GST control)
ELK4
  binding signal: 1.13 fold enrichment (6-mer frequency, TF over GST control)
ETV2
  binding signal: 1.21 fold enrichment (6-mer frequency, TF over GST control)
ELF3
  binding signal: 1.24 fold enrichment (6-mer frequency, TF over GST control)
CRX
  binding signal: 1.62 fold enrichment (6-mer frequency, TF over GST control)
ETV1
  binding signal: 1.25 fold enrichment (6-mer frequency, TF over GST control)
